For twelve compounds, Percent Effect results are on record in ChEMBL document CHEMBL3988442, “University of Dundee, Small-Polar-MMV Screening Library” (2021).

Set-up in all cases: scale not given: direction of the effect not stated beside the values
The target in test [1] is Protein translocase subunit SecA (Escherichia coli (strain K12)) (UniProt P10408). Briefly: Assay to Identify E. coli SecA ATPase Inhibitors. In kind it is functional. The following applies: 30 µM.
For test [2], the target named is T1, Ubiquitin-activating enzyme e1, putative (Leishmania donovani (strain BPK282A1)) (UniProt E9BSI1).
T1 sequence (whole entry): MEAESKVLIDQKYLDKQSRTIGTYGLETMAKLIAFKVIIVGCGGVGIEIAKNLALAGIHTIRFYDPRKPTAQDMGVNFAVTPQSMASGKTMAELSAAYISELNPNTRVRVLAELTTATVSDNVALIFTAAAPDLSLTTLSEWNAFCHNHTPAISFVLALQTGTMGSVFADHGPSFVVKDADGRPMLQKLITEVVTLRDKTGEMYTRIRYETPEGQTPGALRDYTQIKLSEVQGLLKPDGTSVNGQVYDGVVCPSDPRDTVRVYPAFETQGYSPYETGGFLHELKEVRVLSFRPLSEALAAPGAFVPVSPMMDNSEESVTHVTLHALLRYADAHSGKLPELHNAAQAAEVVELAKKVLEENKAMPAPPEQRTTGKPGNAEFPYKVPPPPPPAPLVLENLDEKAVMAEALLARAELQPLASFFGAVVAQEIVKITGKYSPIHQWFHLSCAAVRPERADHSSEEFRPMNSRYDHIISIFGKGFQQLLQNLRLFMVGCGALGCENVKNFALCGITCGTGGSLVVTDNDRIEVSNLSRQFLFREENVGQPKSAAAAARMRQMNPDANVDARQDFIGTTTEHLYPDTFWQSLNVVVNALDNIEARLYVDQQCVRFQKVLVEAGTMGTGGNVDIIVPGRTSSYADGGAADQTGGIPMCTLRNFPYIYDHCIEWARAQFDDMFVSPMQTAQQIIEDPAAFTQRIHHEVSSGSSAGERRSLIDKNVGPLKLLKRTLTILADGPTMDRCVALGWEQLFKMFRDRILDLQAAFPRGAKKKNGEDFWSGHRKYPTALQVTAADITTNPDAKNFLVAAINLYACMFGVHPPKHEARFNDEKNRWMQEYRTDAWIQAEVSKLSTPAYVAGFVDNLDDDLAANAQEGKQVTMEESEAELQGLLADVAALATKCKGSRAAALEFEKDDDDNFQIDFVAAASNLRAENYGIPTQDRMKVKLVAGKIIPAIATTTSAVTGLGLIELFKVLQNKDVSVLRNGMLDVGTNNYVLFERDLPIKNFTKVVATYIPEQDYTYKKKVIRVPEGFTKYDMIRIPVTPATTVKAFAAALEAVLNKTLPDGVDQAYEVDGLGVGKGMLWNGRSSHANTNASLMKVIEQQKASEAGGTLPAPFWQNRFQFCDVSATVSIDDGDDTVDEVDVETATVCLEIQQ
The experiment in a line: Leishmania donovani Ubiquitin Activating Enzyme (LdE1). The following applies: 30 µM. It counts as functional.

Test [3] addresses Sialic acid-binding Ig-like lectin 9 (Homo sapiens) (UniProt Q9Y336). Briefly: Hs-Siglec9 ALPHAscreen SOP 20170721. The following applies: 10 µM. (In general: In Alpha technology, singlet oxygen from a donor bead excites a nearby acceptor bead.)
For the next test, the system named is Trypanosoma cruzi. Briefly: Trypanosoma cruzi phosphomannomutase and mannose-1-phosphate guanylyltransferase assay. In kind it is functional. Particulars: 10 µM.
The target in test [4] is T2, Arginase-2, mitochondrial (Homo sapiens) (UniProt P78540).
T2 sequence (whole entry): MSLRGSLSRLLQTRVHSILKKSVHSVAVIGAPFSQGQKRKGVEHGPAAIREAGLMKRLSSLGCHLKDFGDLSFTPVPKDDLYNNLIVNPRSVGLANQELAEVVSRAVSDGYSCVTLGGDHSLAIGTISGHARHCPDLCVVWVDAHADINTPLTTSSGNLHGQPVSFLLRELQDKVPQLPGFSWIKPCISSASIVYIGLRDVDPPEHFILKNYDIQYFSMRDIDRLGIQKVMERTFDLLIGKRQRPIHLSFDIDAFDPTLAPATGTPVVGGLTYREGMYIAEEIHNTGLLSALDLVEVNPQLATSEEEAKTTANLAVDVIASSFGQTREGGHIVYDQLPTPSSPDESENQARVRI
The experiment in a line: in vitro enzyme assay to detect the production of urea directly proportional to the activity of Arginase II. Note: in the data most compounds retested in dose-response had high values. It counts as functional. The following applies: 33.3 µM.

In test [5] the target is T3, Proteasome subunit beta (Trypanosoma cruzi) (UniProt O96673).
T3 sequence (whole entry): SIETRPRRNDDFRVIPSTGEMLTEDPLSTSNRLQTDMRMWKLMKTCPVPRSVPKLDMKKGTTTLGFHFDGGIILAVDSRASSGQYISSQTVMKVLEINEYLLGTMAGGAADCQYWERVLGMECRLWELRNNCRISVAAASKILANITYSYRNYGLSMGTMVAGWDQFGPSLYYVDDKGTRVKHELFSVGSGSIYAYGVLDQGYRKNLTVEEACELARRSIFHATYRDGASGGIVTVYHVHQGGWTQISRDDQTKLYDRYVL
The experiment in a line: Trypanosoma cruzi proteasome chymotrypsin-like activity (TcProtChymo) assay. Note: in the data most compounds retested in dose-response had high values. The following applies: 9.37 µM. It counts as functional.

The species entered for the next test is Homo sapiens. Briefly: To identify inhibition of the IFN signalling (Jak-Stat) pathway via expression of an eGFP reporter gene under the control of an IFN-stimulated response element (ISRE) containing MxA promoter. In kind it is functional. Particulars: 30 µM.
The target of test [6] is T4, Tyrosyl-tRNA synthetase, putative (Trypanosoma cruzi (strain CL Brener)) (UniProt Q4DSP6).
T4 sequence (whole entry): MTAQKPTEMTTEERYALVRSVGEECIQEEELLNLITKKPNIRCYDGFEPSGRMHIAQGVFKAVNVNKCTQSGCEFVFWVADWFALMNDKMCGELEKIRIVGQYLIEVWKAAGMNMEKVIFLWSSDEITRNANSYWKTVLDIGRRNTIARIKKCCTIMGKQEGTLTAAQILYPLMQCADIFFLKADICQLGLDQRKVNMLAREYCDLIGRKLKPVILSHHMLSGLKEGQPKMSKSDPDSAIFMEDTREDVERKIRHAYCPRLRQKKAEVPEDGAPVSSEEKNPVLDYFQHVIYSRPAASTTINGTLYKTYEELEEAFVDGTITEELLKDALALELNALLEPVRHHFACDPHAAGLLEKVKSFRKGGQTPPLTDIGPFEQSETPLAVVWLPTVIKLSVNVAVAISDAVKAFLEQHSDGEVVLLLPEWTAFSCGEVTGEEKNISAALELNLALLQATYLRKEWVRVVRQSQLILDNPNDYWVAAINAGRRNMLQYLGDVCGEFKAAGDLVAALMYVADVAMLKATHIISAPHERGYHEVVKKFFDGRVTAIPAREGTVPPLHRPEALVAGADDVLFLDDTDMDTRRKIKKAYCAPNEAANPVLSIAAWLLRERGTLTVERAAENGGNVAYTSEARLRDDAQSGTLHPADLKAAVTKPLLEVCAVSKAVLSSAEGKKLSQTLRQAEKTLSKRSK
Briefly: Trypanosoma cruzi tyrosyl tRNA synthetase (TcYRS) _High Tyrosine SOP. Note: in the data most compounds retested in dose-response had high values. It counts as functional. Particulars: 30 µM.

Test [7] addresses T4, Tyrosyl-tRNA synthetase, putative (Trypanosoma cruzi (strain CL Brener)). The experiment in a line: Trypanosoma cruzi tyrosyl tRNA synthetase (TcYRS) SOP. Particulars: 30 µM. In kind it is functional.
The target of test [8] is Chromo domain-containing protein 1 (Saccharomyces cerevisiae (strain ATCC 204508 / S288c) (Baker's yeast)) (UniProt P32657). Briefly: ScCHD-1 Enzyme Inhibition Assay. Note: in the data most compounds retested in dose-response had high values. The following applies: 30 µM. In kind it is functional.
Chain of Chromo domain-containing protein 1 (Saccharomyces cerevisiae (strain ATCC 204508 / S288c) (Baker's yeast)) (P32657 whole entry, the tested form may be a part): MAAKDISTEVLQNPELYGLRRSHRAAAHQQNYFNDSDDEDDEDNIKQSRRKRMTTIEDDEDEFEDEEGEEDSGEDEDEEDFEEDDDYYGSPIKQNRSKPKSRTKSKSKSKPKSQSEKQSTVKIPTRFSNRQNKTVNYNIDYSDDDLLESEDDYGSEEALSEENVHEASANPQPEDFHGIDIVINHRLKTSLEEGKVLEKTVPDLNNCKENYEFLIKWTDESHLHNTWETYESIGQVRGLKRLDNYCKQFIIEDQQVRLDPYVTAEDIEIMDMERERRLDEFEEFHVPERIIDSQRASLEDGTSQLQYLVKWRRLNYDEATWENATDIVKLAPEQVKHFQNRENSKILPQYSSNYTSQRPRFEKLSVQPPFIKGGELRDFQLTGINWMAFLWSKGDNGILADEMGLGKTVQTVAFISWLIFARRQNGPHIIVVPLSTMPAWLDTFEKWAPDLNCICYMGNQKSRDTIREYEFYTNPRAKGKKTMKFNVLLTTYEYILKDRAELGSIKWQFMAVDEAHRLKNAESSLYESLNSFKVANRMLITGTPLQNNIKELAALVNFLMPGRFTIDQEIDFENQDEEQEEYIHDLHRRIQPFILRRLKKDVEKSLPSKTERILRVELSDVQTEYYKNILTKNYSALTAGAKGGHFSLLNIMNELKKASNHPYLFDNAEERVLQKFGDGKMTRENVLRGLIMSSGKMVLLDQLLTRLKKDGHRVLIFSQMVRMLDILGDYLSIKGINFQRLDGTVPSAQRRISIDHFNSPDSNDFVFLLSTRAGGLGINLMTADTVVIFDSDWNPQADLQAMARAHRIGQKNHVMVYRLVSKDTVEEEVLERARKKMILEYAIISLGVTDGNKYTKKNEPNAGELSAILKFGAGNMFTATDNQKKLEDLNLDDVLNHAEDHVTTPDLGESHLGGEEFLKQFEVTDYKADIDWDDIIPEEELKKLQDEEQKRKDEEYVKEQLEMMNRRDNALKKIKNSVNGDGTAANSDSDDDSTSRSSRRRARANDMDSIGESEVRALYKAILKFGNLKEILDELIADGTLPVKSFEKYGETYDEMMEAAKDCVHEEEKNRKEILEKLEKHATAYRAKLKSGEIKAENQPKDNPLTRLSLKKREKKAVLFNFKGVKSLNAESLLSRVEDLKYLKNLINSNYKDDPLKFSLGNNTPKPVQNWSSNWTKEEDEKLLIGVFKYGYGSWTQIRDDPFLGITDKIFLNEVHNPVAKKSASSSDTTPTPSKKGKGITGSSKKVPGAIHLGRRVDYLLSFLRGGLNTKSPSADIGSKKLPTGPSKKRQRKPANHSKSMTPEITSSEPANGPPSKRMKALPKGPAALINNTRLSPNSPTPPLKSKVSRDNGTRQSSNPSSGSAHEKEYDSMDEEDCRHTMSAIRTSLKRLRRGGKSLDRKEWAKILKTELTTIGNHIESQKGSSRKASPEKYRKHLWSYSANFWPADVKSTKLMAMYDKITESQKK

For part of these data: Measured potencies and affinities stand elsewhere.

Chain of Protein translocase subunit SecA (Escherichia coli (strain K12)) (P10408 whole entry): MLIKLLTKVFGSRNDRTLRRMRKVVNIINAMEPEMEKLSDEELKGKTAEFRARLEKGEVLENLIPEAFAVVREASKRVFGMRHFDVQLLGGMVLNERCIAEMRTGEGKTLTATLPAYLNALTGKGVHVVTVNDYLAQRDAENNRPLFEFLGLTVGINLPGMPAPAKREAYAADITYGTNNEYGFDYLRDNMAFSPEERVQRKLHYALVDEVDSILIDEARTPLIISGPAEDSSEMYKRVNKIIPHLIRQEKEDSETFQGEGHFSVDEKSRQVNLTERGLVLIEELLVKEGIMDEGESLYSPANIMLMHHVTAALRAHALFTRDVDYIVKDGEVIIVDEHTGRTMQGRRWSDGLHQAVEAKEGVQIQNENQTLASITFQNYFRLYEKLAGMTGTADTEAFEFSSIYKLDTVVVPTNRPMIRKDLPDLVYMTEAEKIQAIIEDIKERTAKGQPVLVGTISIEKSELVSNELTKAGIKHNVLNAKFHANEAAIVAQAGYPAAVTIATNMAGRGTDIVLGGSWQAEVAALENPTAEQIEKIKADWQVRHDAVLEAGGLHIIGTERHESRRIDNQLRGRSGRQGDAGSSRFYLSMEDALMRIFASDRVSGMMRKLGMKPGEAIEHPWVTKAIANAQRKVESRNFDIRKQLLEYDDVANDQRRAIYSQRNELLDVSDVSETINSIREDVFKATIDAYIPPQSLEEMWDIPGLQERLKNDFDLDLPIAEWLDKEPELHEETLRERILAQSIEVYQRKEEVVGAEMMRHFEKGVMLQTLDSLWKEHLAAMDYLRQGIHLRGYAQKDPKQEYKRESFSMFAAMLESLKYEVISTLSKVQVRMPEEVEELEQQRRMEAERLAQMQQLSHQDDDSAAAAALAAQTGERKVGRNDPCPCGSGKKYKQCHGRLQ
Chain of Sialic acid-binding Ig-like lectin 9 (Homo sapiens) (Q9Y336 whole entry): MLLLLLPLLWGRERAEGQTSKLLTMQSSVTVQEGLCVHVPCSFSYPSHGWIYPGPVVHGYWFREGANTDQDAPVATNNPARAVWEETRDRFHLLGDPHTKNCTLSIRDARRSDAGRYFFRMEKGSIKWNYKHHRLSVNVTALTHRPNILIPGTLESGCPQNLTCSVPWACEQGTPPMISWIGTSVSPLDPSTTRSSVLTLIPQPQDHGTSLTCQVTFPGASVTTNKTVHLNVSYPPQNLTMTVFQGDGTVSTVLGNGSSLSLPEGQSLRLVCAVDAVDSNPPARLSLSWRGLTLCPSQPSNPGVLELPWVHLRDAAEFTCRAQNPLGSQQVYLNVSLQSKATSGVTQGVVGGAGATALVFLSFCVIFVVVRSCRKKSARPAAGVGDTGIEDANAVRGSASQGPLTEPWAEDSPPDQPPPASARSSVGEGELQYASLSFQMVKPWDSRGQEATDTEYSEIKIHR

Regarding `Cc1noc(C2CCN(C(=O)CN(C)c3ccc(Cl)cn3)CC2)n1`, the Percent Effect is -1.77% in test [1]; 12.8% in [2]; -5.03% in test [3]; 4.6% in the test with Trypanosoma cruzi; 6.56% in test [4]; 8.11% in test [5]. Further, the Percent Effect in the test listed under Homo sapiens is 3.6%; in test [6], 8.13%; in [7], 20.5%; in test [8] it was -1.95%.
On to `OC(COc1ccccc1)CN1CCc2c(ncn2C2CC2)C1` (stereo not given), for which the Percent Effect in [1] was -6.24%; in test [2] it was 8%; in [3], 5.27%; in the test with Trypanosoma cruzi it was -6.02%; in test [4], -1.77%; in test [5], 3.65%. Moreover, the Percent Effect in the test filed under Homo sapiens is 15.6%; in [6], 5.79%; in [7], 7.69%; in [8] it was -12.1%.
On to `COc1c(CNC2CCSc3ccc(F)cc32)c(C)nn1C` (stereo not given), for which the Percent Effect in [1] is 0.667%; in test [2], 13%; in test [3], 7.38%; with Trypanosoma cruzi, -0.373%; in test [4], -12.5%; in test [5], 10.9%. In addition, the Percent Effect in the test listed under Homo sapiens is 64.7%; in [6], 5.88%; in test [7] it was 11.8%; in [8] it was -4.85%.
Consider `c1cnn(CC2CN(Cc3noc(C4CC4)n3)CCO2)c1` (stereo not given), for which the Percent Effect was -9.46% in test [1]; 16% in test [2]; 4.59% in test [3]; 1.81% in the test on Trypanosoma cruzi; -3.1% in test [4]; 10.8% in [5]. Besides, the Percent Effect in the test filed under Homo sapiens is 7.98%; in test [6] it was 3.68%; in test [7], 7.69%; in test [8], -6.72%.
Turning to `COc1ccc(CC(=O)NC2(C)CCS(=O)(=O)C2)cc1F` (stereo not given), the Percent Effect in test [1] was -0.834%; in test [2] it was 10.7%; in test [3], -4.85%; in the test on Trypanosoma cruzi it was 0.803%; in test [4], -1.77%; in [5], 4.5%. In addition, the Percent Effect in the test listed under Homo sapiens was 8.89%; in test [6], 5.79%; in [7] it was 12.8%; in test [8], -12.7%.
Take `CC(C)c1nc(C2CCCN2CC(=O)Nc2ccc(Cl)cn2)no1` (stereo not given): the Percent Effect in test [1] was -10.5%; in test [2], 18.7%; in [3], 16.2%; in the test on Trypanosoma cruzi it was 5.62%; in test [4], -4.88%; in [5] it was 8.23%. For the same compound, the Percent Effect was 4.35% in the test listed under Homo sapiens, 5.79% in test [6], 10.3% in [7] and -14.8% in test [8].
Turning to `Cc1cc(C)n(CC2CCCCN2C(=O)c2cnn(C)c2)n1` (stereo not given), the Percent Effect in [1] was -5.83%; in [2], 8%; in [3], 1.34%; in the test with Trypanosoma cruzi, -5.22%; in test [4], -2.22%; in test [5], 6.02%. Further, the Percent Effect in the test filed under Homo sapiens was 5.12%; in [6] it was -0.526%; in test [7] it was 2.56%; in test [8], -0.708%.
In the case of `O=C(NCc1cc[nH]n1)NCC(c1ccc(F)cc1)N1CCOCC1` (stereo not given), the Percent Effect is -1.44% in [1]; 23.1% in test [2]; -10.9% in [3]; 4.79% in the test on Trypanosoma cruzi; 2.87% in test [4]; 7.93% in [5]. Besides, the Percent Effect in the test listed under Homo sapiens is 8.57%; in test [6] it was 4.31%; in test [7], 20.5%; in test [8], -7.47%.
As to `Cc1ccc(-c2nnc(CNCCn3cc(C)cn3)o2)cc1`, the Percent Effect was 0.127% in [1]; 7.79% in test [2]; 7.81% in test [3]; -0.56% in the test on Trypanosoma cruzi; 1.02% in [4]; 6.67% in test [5]. For the same compound, the Percent Effect in the test listed under Homo sapiens is -6.58%; in test [6], 4.9%; in test [7] it was 11.8%; in test [8], -4.71%.
Take `CCCc1cc(C(=O)N2CCOC(c3nc(-c4cccs4)no3)C2)no1` (stereo not given): the Percent Effect in test [1] is -3.79%; in [2] it was 9.33%; in [3] it was 6.29%; in the test with Trypanosoma cruzi, 3.55%; in test [4], 2.21%; in [5], 7.55%. In addition, the Percent Effect in the test listed under Homo sapiens is 17%; in test [6] it was -12.7%; in test [7], 2.5%; in test [8], -19.9%.
For `Cn1cnnc1C1CCCN(C(=O)c2cc(Cl)c3c(c2)OCO3)C1` (stereo not given), the Percent Effect in [1] was -2.96%; in [2] it was 5.33%; in test [3], 2.45%; in the test with Trypanosoma cruzi, -5.02%; in test [4], 2.22%; in test [5] it was 8.57%. Further, the Percent Effect in the test listed under Homo sapiens was 4.91%; in test [6] it was 0.526%; in test [7] it was 10.3%; in [8], -5.32%.
Regarding `CN(C)CCN1CCCC12CCN(C(=O)c1cccn1C)CC2`, the Percent Effect was -4.21% in test [1]; -1.3% in test [2]; 2.81% in test [3]; 2.04% in the test on Trypanosoma cruzi; -2.02% in [4]; 0.618% in [5]. The Percent Effect was -20.1% in the test filed under Homo sapiens, -0.526% in test [6], -2.56% in test [7] and 4.29% in [8].
